# According to PubChem BioAssay (NCI):
# The panel holds about 79,000 compounds, 15% with a hit somewhere; the sample as a whole holds those more often. Unmarked numbers belong to inactive results. Activity calls are given as the source filed them. Cut-off read from the data, not from the text of the source: active = growth inhibition above about 70%; inactive = the rest.
# Experiments:
# [1] = NCI Yeast Anticancer Drug Screen. Data for the rad50 strain (AID 155);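 note: 0% = growth of vehicle-only cultures of the same strain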; conditions: S. cerevisiae rad50 strain growth inhibition; at 50.0 µM; active compounds read high
# Procedure, shortened: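 DNA repair mutant yeast, compound exposure, growth read-out; inhibition is taken relative to vehicle.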
# [2] = NCI Yeast Anticancer Drug Screen. Data for the mec2-1 strain (AID 157); conditions: S. cerevisiae mec2-1 strain, at 50.0 µM, active compounds read high
# Procedure, shortened: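 Using mec2-1 yeast: add compound, measure growth, express inhibition versus vehicle-treated cultures.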
# [3] = NCI Yeast Anticancer Drug Screen. Data for the sgs1 mgt1 strain (AID 161);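 note: 0% = growth of cultures given vehicle only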; conditions: S. cerevisiae sgs1 mgt1 strain, at 50.0 µM, active compounds read high
# Procedure, shortened: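 Compounds are added to genetically altered yeast, and growth is compared with cultures given vehicle alone to give percent inhibition.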
# [4] = NCI Yeast Anticancer Drug Screen. Data for the cln2 rad14 strain (AID 165);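 note: 0% = growth equal to vehicle treated cultures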; conditions: S. cerevisiae cln2 rad14 strain, at 50.0 µM, active compounds read high
# Procedure, shortened: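 Yeast strain cln2 rad14, bearing defects in cell cycle control and DNA repair, serves as the test system; values reflect growth inhibition compared with vehicle.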
# [5] = NCI Yeast Anticancer Drug Screen. Data for the bub3 strain (AID 167); conditions: S. cerevisiae bub3 mutant strain, at 50.0 µM, active compounds read high
# Procedure, shortened: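 In this screen, a yeast mutant lacking normal mitotic checkpoint function is challenged with compound. Relative growth versus vehicle gives the inhibition value.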
# [6] = NCI Yeast Anticancer Drug Screen. Data for the mlh1 rad18 strain (AID 175); conditions: S. cerevisiae mlh1 rad18 strain growth inhibition; at 50.0 µM; active compounds read high
# Procedure, shortened: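 Steps: expose repair-defective yeast to compound; measure growth; express inhibition against vehicle-treated controls.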
Structure (SMILES),growth inhibition [1],growth inhibition [2],growth inhibition [3],growth inhibition [4],growth inhibition [5],growth inhibition [6]
O=c1oc(Cl)cc2oc(=O)n(-c3ccccc3)c(=O)c12,10.8%,7%,18.8%,-3.15%,-9.25%,9.45%
C=CCOC(=O)NC1C(OC(C)[C@@H](NC(=O)OCc2ccccc2)C(=O)OC(C)(C)C)OC(COC(C)=O)C(OC(C)=O)C1OC(C)=O (stereo partly specified),-26.9%,-23.8%,-16.4%,22.1%,-1.55%,-4.15%
COc1cc2c(cc1OCc1ccccc1)C(c1cc(OC)c(OC)c(OC)c1)=C1C(=O)OCC1C2 (stereo unspecified),9.4%,-1.1%,-16.4%,-7.2%,-1.25%,1%
CN(C)Cc1c[nH]c2nc[nH]c(=O)c12,-1.3%,-31.4%,-31.4%,6%,-9.5%,-16.4%
Cc1ccccc1N=C(N)Nc1ccccc1,5.5%,-4.85%,-3.9%,-43.3%,-10.6%,-6.7%
CCN(CC)c1ccc(N=Nc2ccc(C)cc2)cc1,-6.7%,-22.5%,-12.5%,-0.4%,-15.8%,12.1%
NC(=O)OCC(COc1ccc(Cl)cc1)OC(=O)c1cc([N+](=O)[O-])cc([N+](=O)[O-])c1 (stereo unspecified),29.2%,23.9%,20.4%,17.6%,14.3%,8.75%
CSc1ncc2c(n1)-c1ccccc1OC2N1CCOCC1 (stereo unspecified),-4.95%,8.1%,-1.65%,-9.55%,-18.4%,40.7%
CCN(CC)CC(=N)N(CC)c1ccccc1,26.5%,6.95%,4.7%,11.9%,23.8%,28.5%
NC(=S)c1ccc(N=Cc2ccccn2)cc1,-0.25%,-0.35%,-1.7%,-12.3%,3.1%,-8%
CCOC(=O)c1ncc(Cl)cc1NC(=O)CC(=O)Nc1cc(Cl)cnc1C(=O)OCC,59.8%,-8%,32.5%,-31.1%,1.1%,20.3%
Cc1c2ccccc2c(CN(C)CC(=O)NCC(=O)NCC(=O)O)c2ccccc12,97.5% (active),97.7% (active),97.5% (active),97.5% (active),98.2% (active),98.5% (active)
N#CCC(=O)N1CCCCC1,-8.3%,-12.1%,9.9%,-3.15%,3.1%,-19.8%
Cc1cc2ncn(C3CCCO3)c2cc1C (stereo unspecified),6.35%,-6.1%,-14.3%,3.45%,3.7%,-23.1%
CSc1nccc(=O)n1C,9.6%,-14.8%,-9.8%,-52.6%,-21.6%,-2.15%
COC(=O)c1nc(N)nc(C(=O)OC)c1C(=O)c1ccco1,3.95%,-4.25%,30.3%,-3.7%,1.55%,26.5%
CCOC(=Nc1cccc2ccccc12)Nc1cccc2ccccc12,-5.9%,-6.95%,-8.6%,-25.2%,-15.8%,-6.65%
CN(C)C(=O)c1ccc[n+](CC(=O)NCc2ccccc2)c1,5.45%,-7.35%,-3.4%,18.8%,2.25%,13.5%
CCCCCNc1ccnc(=O)[nH]1,11.8%,6.8%,2%,-39.5%,-12.9%,-12.7%
CCN(Cc1ccc(S(=O)(=O)O)cc1)c1cccc(S(=O)(=O)O)c1,14.1%,26.4%,18.4%,-20.9%,-18.2%,9.35%
O=C(NNC(=O)c1cccc(F)c1)c1cccc(F)c1,-20.6%,-8.1%,-13.3%,18.9%,-6.4%,-1.75%

Structure (SMILES),growth inhibition [1],growth inhibition [2],growth inhibition [3],growth inhibition [4],growth inhibition [5],growth inhibition [6]
CCOC(=O)Cn1nnnc1N,-3.4%,23.6%,-5.2%,-21.9%,-13.8%,30.6%
Cc1ccccc1NN,29.1%,7.05%,-2.3%,-2.6%,4%,7.6%
O=C(O)C(c1ccc(-c2ccccc2)cc1)C1CCCCC1 (stereo unspecified),47.9%,26.4%,50.2%,3.35%,45%,40.5%
NC(N)=N/N=C/c1c(-c2ccc(Cl)cc2)nc2n1CCS2,-36.6%,-51.6%,-18%,-10.9%,-5.05%,-25.2%
CC(C)(C)OC(=O)N(CCCCN(CCCNC(=O)C(F)(F)F)C(=O)OC(C)(C)C)CCCNC(=O)C(F)(F)F,-14.9%,4.75%,-14.3%,3.15%,4.6%,-32%
COc1cc(-c2cc(OC)c(N)cc2Br)c(Br)cc1N,38.8%,17.2%,60.6%,49.9%,54.4%,35.9%
Nc1ccc2nc3c4ccccc4c(O)n3nc2c1,-18.5%,-9.15%,-18.6%,-47.9%,-6.2%,14.6%
CN(C)c1ccc(/C=N/NC(=O)c2cnc3ccccc3c2)cc1,-7.05%,-4.95%,-11.3%,-0.4%,8.1%,17.4%
CC(=O)NC(C)c1ccc2ccccc2c1 (stereo unspecified),-5.4%,14.8%,1.8%,7.55%,-8.5%,11.4%
CC(C)N(C(C)C)C1C=CC(N(C(C)C)C(C)C)CC1 (stereo unspecified),5%,-15.9%,2.3%,-33.6%,-7.3%,-0.35%
C=CCNC(=S)/N=C/C(C(=O)Nc1ccc(Cl)cc1)=C(\C)O,-34.1%,-10.1%,-30.2%,6.6%,-16.8%,-12.8%
O=C1O/C(=C(\Br)c2ccccc2)c2ccccc21,52.9%,-1.4%,55.2%,4.2%,29.1%,31.6%
Cc1ccc(S(=O)(=O)NCC(=O)OCc2ccccc2)cc1,4.15%,3.4%,1.2%,-0.55%,12.4%,7.8%
c1cc2c([nH]1)CCCC2,12.5%,14.3%,2.45%,21.1%,23.6%,13.9%
O=C(CCc1nnc2s/c(=C\c3ccc(Cl)cc3Cl)c(=O)n12)Nc1cc(Cl)c(Cl)cc1Cl,-17.6%,18.2%,-7.4%,20.6%,9.05%,4.35%
CCOc1ccccc1NC(=S)NC(=O)CCc1ccccc1,-12.9%,14.2%,41.9%,-35%,31.6%,21.8%
CCOC(=O)c1cn(CC)c2cc(-n3cccc3)c(F)cc2c1=O,46.6%,27.6%,48.1%,39.5%,27%,49.9%
CCOC(=O)C(/C=N/C(=S)Nc1c(C)cccc1C)=C(/O)c1ccccc1,-50.3%,-21.6%,-26.1%,-18.6%,-21.2%,-33.4%
COC(=O)c1c(-c2ccccc2)cc2c3cc(-c4ccccc4)c(C(=O)OC)n3c3ccccc3n12,-2.35%,-4.55%,-31.5%,-23.9%,-1.95%,-10.6%
Cc1sc2nc3n(c(=O)c2c1C)N=C(c1ccc([N+](=O)[O-])cc1)CS3,9.15%,-14.9%,-10.1%,24.1%,7.2%,-8.1%
